The values below come from PubChem BioAssay (EPA / NIEHS).

A short description of experiment [1]: ATG_TAL_CIS: Attagene CIS-FACTORIAL HepG2 Assay for human TAL Basal Promoter (AID 2282966; active means hit-call score of the fitted dose curve at least 0.9, where 1 is the maximum; inactive means score below 0.9;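 further: background control endpoint measuring basal TAL promoter reporter mRNA not a specific factor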). The conditions noted are these: HepG2 Attagene cis-factorial TAL promoter reporter; actives raise or lower the signal. The essentials: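 Endogenous transcription-factor activity is sensed in HepG2 cells through transfected cis-promoter reporter constructs. After 24 h dosing, reporter transcripts are quantified by RT-PCR and capillary electrophoresis. Gain or loss of signal is fitted relative to DMSO.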

Experiment [2] in a line: ATG_TGFb_CIS: Attagene CIS-FACTORIAL HepG2 Assay for human Transforming Growth Factor (TGF) (AID 2282967; active means hit-call score of the fitted dose curve at least 0.9, where 1 is the maximum; inactive means score below 0.9). The conditions noted are these: HepG2 Attagene CIS TGFb reporter, mRNA transcription; actives raise or lower the signal. The essentials: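 Transient MRTU transfection of HepG2 (FuGene 6). Dose 24 h. TriZol RNA, oligo(dT) RT, PCR, 6-FAM primer extension, HpaI cut, CE. Bidirectional fit, DMSO = baseline.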

Experiment [3] can be described thus: ATG_VDRE_CIS: Attagene CIS-FACTORIAL HepG2 Assay for human Vitamin D Receptor Element (VDRE) (AID 2282968; active means hit-call score of the fitted dose curve at least 0.9, where 1 is the maximum; inactive means score below 0.9). The conditions noted are these: HepG2 VDRE cis-reporter transcription, actives raise or lower the signal. In a few lines: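 Compounds were applied for 24 h to HepG2 cells transfected with promoter-regulated reporter units. Total RNA was reverse-transcribed, and reporter amplicons were fluorescently labelled and sized by capillary electrophoresis.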

Experiment [4] has as its target Nuclear receptor subfamily 1 group I member 3 (Homo sapiens) (UniProt Q14994). Briefly: ATG_CAR_TRANS: Attagene TRANS-FACTORIAL HepG2 Assay for human Constitutive Androstane Receptor (CAR) (AID 2282969).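 Further: activators raise reporter mRNA above DMSO so AC50 marks induction.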 The settings on record: HepG2 Attagene TRANS-FACTORIAL CAR reporter. The essentials: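 Transiently transfected HepG2, multiplex TRANS reporters (CAR-Gal4 chimera driving GAL4-UAS reporter). 24 h dosing. Readout: reporter transcript by RT-PCR + capillary electrophoresis, fluorescence intensity; positive direction vs DMSO.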

Experiment [5] deals with X-box-binding protein 1 (Homo sapiens) (UniProt P17861). Briefly: ATG_Xbp1_CIS: Attagene CIS-FACTORIAL HepG2 Assay for human X-box Binding Protein 1 (XBP1) (AID 2282972; active means hit-call score of the fitted dose curve at least 0.9, where 1 is the maximum; inactive means score below 0.9). The settings on record: HepG2 XBP1 cis-element reporter, Attagene multiplex; actives raise or lower the signal. The essentials: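 Human hepatoma HepG2, cis-element reporter system, 24 h treatment; mRNA quantified by RT-PCR/CE fluorescence; fit relative to DMSO.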
Chain of X-box-binding protein 1 (Homo sapiens) (P17861 whole entry, looked up): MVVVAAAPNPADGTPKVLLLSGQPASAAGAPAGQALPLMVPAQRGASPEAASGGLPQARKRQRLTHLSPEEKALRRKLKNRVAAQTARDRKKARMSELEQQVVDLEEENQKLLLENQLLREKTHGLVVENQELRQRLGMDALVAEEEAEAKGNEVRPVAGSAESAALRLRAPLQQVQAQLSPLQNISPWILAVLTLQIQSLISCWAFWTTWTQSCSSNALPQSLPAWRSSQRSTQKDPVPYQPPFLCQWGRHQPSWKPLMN

For experiment [6], the target named is Oxysterols receptor LXR-beta (Homo sapiens) (UniProt P55055). Briefly: ATG_LXRb_TRANS: Attagene TRANS-FACTORIAL HepG2 Assay for human Liver X Receptor beta (LXRb) (AID 2282981). The conditions noted are these: HepG2 Attagene TRANS GAL4-LXRb reporter, mRNA. In a few lines:
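Multiplexed reporter assay, HepG2, 24 h dosing. Fluorescence of labelled RT-PCR products after capillary electrophoresis gives transcript level; positive fitting direction relative to DMSO.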

Experiment [7] can be described thus: ATG_M_06_TRANS: Attagene TRANS-FACTORIAL HepG2 Assay for M06 Transcription Factor (Internal Marker) (AID 2282983). The conditions noted are these: HepG2 Attagene TRANS M06 internal marker reporter. The essentials:
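Human liver HepG2 cells bearing transiently transfected chimeric NR-GAL4 reporter units were treated with chemicals for 24 h. Total RNA was reverse-transcribed, reporter sequences amplified and labelled, then quantified by capillary electrophoresis. Activity was fitted upward relative to DMSO.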

In experiment [8] the target is Nuclear receptor subfamily 4 group A member 2 (Homo sapiens) (UniProt P43354). Briefly: ATG_NURR1_TRANS: Attagene TRANS-FACTORIAL HepG2 Assay for human Nuclear Receptor Related Protein 1 (NURR1) (AID 2282985). The settings on record: HepG2 Attagene TRANS reporter, mRNA readout. The essentials: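 Endpoint: reporter mRNA increase relative to DMSO. HepG2 cells transfected with reporter units, treated 24 h; RNA processed by RT-PCR, labelling, HpaI digestion and capillary electrophoresis.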
Chain of Nuclear receptor subfamily 4 group A member 2 (Homo sapiens) (P43354 whole entry, looked up): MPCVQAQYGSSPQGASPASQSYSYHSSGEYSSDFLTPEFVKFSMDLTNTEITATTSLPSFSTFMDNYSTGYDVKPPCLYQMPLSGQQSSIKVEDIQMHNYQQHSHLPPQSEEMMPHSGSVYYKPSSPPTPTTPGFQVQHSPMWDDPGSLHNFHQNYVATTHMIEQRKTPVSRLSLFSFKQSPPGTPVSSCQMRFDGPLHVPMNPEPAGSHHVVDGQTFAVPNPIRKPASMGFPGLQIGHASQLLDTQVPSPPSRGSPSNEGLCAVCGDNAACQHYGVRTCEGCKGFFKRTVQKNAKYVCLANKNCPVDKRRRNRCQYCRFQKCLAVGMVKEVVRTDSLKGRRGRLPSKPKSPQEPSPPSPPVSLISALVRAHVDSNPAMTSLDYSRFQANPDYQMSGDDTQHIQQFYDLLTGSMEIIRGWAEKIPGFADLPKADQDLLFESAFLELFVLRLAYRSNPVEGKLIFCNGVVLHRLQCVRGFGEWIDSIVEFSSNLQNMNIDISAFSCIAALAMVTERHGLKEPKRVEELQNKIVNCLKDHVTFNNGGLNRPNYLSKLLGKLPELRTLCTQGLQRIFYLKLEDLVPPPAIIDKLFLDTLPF

Experiment [9] has as its target Transcriptional activator Myb (Homo sapiens) (UniProt P10242). Briefly: ATG_Myb_CIS: Attagene CIS-FACTORIAL HepG2 Assay for human Myeloblastosis (Myb) Proto-Oncogene Transcription Factor (AID 2282986; active means hit-call score of the fitted dose curve at least 0.9, where 1 is the maximum; inactive means score below 0.9). The conditions noted are these: HepG2 Attagene CIS-FACTORIAL Myb reporter transcription; actives raise or lower the signal. In a few lines:
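After 24 h of compound dosing, total RNA from transfected HepG2 cells is reverse-transcribed and the reporter sequences amplified, labeled and separated by capillary electrophoresis. Values come from bidirectional fitting against DMSO.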

For experiment [10], the target named is Nuclear respiratory factor 1 (Homo sapiens) (UniProt Q16656). Briefly: ATG_NRF1_CIS: Attagene CIS-FACTORIAL HepG2 Assay for human Nuclear Respiratory Factor 1 (NRF1) Orphan Gene (AID 2282987; active means hit-call score of the fitted dose curve at least 0.9, where 1 is the maximum; inactive means score below 0.9). The conditions noted are these: HepG2 NRF1 cis-element reporter, Attagene multiplex; actives raise or lower the signal. The essentials:
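Measured: fluorescent reporter-specific RT-PCR products from transfected HepG2 cells, separated by capillary electrophoresis. Exposure lasted 24 h. Analysis used bidirectional curve fitting with DMSO as negative control.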

The nature of experiment [11]: ATG_GAL4_TRANS: Attagene TRANS-FACTORIAL HepG2 Assay for GAL4 (Internal Marker) (AID 2282976). The conditions noted are these: HepG2 Attagene TRANS GAL4 internal marker reporter. In a few lines: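 Fluorescence from capillary electrophoresis of labelled RT-PCR products quantifies reporter mRNA induction after 24 h dosing of HepG2 cells carrying transfected GAL4-UAS reporter transcription units. Vehicle DMSO serves as baseline.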

Experiment [12] concerns the target Hepatocyte nuclear factor 4-alpha (Homo sapiens) (UniProt P41235). Briefly: ATG_HNF4a_TRANS: Attagene TRANS-FACTORIAL HepG2 Assay for human Hepatocyte Nuclear Factor 4 alpha (HNF4a) (AID 2282982). The settings on record: HepG2 HNF4a transactivation reporter, mRNA readout. The essentials:
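Endpoint reflects transcriptional activation of a GAL4-UAS reporter by an HNF4a-GAL4 chimera in transfected HepG2 cells, 24 h post-dosing. Fluorescence from RT-PCR products separated by capillary electrophoresis; DMSO baseline.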

Experiment [13] in a line: ATG_M_32_TRANS: Attagene TRANS-FACTORIAL HepG2 Assay for M32 Transcription Factor (Internal Marker) (AID 2282984).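 Further: transcript level of a background control reporter unit measured by RT-PCR and capillary electrophoresis.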 The settings on record: HepG2 Attagene TRANS M32 internal marker reporter. In a few lines:
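Internal-marker readout from a multiplexed transcription reporter panel. HepG2 cells were transfected with GAL4-UAS reporter units, treated 24 hours, and reporter transcript levels determined by fluorescence after RT-PCR and capillary separation.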

The target of experiment [14] is Estrogen receptor (Homo sapiens) (UniProt P03372). Briefly: ATG_ERa_TRANS: Attagene TRANS-FACTORIAL HepG2 Assay for human Estrogen Receptor alpha (ERa) (AID 2282970). The conditions noted are these: HepG2 Attagene TRANS ERa GAL4 reporter, mRNA. In a few lines:
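Transfected HepG2 cells carrying GAL4-UAS-driven reporter units were dosed for 24 hours. Total RNA was reverse-transcribed, reporter sequences PCR-amplified, FAM-labelled, HpaI-digested and resolved by capillary electrophoresis. Increases over DMSO control defined activity.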

Experiment [15] deals with Estrogen-related receptor gamma (Homo sapiens) (UniProt P62508). Briefly: ATG_ERRg_TRANS: Attagene TRANS-FACTORIAL HepG2 Assay for human Estrogen-Related Receptor gamma (ERRg) (AID 2282977).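 Further: hits increase reporter signal over DMSO so potencies reflect activators.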 The settings on record: HepG2 Attagene TRANS reporter, ERRg transactivation. In a few lines:
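Induction of reporter transcripts through a chimeric NR-Gal4 protein is quantified in transfected human HepG2 liver cells after 24 h chemical exposure, using RT-PCR with capillary electrophoresis detection and DMSO as baseline.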

Experiment [16] addresses Glucocorticoid receptor (Homo sapiens) (UniProt P04150). Briefly: ATG_GR_TRANS: Attagene TRANS-FACTORIAL HepG2 Assay for human Glucocorticoid Receptor (GR) (AID 2282978).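 Further: activators score as hits since higher reporter transcript over DMSO is fitted.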 The settings on record: HepG2 Attagene TRANS GR reporter, mRNA transcription. In a few lines: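 After 24 h incubation with test chemical, transfected HepG2 cells were lysed for RNA; reporter cDNA was amplified, FAM-labelled, HpaI-digested and sized on a capillary analyser. Signal gain relative to DMSO was scored.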

The target of experiment [17] is Bile acid receptor (Homo sapiens) (UniProt Q96RI1). Briefly: ATG_FXR_TRANS: Attagene TRANS-FACTORIAL HepG2 Assay for Farnesoid X Receptor (FXR) (AID 2282979).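 Further: hits raise reporter mRNA above DMSO so AC50 marks FXR activation.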 The settings on record: HepG2 Attagene TRANS FXR-GAL4 reporter transcription. The essentials:
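Chimeric FXR-GAL4 activity in transiently transfected human HepG2 liver cells is scored as induction of reporter mRNA after 24 h of dosing. Detection uses RT-PCR with fluorescent labelling and capillary electrophoresis, with DMSO serving as baseline.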

The nature of experiment [18]: ATG_M_19_TRANS: Attagene TRANS-FACTORIAL HepG2 Assay for M19 Transcription Factor (Internal Marker) (AID 2282974). The conditions noted are these: HepG2 Attagene TRANS-FACTORIAL M19 internal marker reporter. In a few lines: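 Transfected HepG2 (GAL4-UAS MRTUs), 24 h compound, TriZol RNA, DNase-treated RT, reporter PCR, FAM label, HpaI digest, CE fluorescence; gain vs DMSO.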

For experiment [19], the target named is Oxysterols receptor LXR-alpha (Homo sapiens) (UniProt Q13133). Briefly: ATG_LXRa_TRANS: Attagene TRANS-FACTORIAL HepG2 Assay for human Liver X Receptor alpha (LXRa) (AID 2282980). The conditions noted are these: HepG2 Attagene TRANS reporter, LXRa transactivation. In a few lines:
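Transient HepG2 transfectants, 24 h dosing, RT-PCR/CE mRNA reporter quantitation; gain-of-signal vs DMSO.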

Molecules are shown by their SMILES. Records with an inconclusive call do not appear. Calls of active or inactive are those of the source. How the source made its calls, unless noted: active means hit-call score of the fitted dose curve at least 0.9, where 1 is the maximum; inconclusive means response in the unintended direction; inactive means score below 0.9.

Chain of Estrogen receptor (Homo sapiens) (P03372 whole entry, looked up, the tested form may be a part): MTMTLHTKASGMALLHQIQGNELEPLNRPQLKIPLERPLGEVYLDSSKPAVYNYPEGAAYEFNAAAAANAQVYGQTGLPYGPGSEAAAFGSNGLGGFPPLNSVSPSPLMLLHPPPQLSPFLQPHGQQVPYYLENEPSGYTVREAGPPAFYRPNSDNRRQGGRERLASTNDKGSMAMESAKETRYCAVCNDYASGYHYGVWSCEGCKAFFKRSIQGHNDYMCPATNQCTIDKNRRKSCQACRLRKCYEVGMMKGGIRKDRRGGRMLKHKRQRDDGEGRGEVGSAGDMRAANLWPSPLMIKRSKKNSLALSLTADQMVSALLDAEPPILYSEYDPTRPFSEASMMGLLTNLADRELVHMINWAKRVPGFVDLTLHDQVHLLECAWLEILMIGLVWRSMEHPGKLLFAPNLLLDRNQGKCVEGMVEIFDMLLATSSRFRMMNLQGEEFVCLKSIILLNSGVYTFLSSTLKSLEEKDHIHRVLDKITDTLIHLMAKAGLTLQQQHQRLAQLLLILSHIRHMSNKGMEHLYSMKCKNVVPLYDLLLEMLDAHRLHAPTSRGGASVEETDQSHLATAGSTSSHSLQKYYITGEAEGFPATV
Chain of Hepatocyte nuclear factor 4-alpha (Homo sapiens) (P41235 whole entry, looked up, the tested form may be a part): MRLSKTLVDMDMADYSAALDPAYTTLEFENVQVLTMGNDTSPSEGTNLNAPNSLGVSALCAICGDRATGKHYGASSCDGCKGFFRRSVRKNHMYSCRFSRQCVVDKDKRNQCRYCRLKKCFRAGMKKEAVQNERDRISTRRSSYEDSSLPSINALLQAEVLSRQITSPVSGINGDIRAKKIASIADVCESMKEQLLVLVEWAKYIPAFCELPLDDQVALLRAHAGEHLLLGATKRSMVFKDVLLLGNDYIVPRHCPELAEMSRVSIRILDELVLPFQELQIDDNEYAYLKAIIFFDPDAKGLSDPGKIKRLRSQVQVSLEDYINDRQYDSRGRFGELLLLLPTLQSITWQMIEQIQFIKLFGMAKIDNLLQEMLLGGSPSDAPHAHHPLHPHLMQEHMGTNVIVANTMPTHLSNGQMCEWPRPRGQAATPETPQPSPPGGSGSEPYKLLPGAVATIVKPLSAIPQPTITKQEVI
Chain of Transcriptional activator Myb (Homo sapiens) (P10242 whole entry, looked up): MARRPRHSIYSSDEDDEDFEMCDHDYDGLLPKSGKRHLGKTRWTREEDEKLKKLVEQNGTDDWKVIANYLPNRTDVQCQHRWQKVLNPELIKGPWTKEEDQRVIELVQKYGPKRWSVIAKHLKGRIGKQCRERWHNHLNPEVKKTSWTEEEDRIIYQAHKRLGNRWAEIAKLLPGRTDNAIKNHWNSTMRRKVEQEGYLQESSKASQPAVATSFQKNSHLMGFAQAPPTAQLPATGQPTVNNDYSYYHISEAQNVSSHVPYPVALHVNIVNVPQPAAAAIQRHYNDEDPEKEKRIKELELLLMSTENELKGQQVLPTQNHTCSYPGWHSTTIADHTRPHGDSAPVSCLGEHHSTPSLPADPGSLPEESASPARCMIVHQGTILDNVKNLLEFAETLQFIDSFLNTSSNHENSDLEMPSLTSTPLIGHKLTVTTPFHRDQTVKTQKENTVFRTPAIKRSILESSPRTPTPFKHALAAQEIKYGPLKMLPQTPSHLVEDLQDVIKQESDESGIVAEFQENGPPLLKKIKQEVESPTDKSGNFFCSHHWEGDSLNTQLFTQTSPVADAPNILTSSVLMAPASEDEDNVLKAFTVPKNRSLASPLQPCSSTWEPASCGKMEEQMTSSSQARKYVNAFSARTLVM
Chain of Nuclear receptor subfamily 1 group I member 3 (Homo sapiens) (Q14994 whole entry, looked up, the tested form may be a part): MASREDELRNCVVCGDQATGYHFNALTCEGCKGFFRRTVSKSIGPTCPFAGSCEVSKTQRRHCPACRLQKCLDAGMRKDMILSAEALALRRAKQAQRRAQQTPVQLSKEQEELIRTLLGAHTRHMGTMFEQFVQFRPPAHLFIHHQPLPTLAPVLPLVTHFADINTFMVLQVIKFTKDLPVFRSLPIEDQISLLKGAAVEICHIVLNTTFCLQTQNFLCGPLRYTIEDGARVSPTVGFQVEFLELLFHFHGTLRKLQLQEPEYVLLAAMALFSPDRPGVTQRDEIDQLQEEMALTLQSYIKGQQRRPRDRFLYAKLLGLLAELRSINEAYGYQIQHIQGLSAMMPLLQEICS
Chain of Nuclear respiratory factor 1 (Homo sapiens) (Q16656 whole entry, looked up): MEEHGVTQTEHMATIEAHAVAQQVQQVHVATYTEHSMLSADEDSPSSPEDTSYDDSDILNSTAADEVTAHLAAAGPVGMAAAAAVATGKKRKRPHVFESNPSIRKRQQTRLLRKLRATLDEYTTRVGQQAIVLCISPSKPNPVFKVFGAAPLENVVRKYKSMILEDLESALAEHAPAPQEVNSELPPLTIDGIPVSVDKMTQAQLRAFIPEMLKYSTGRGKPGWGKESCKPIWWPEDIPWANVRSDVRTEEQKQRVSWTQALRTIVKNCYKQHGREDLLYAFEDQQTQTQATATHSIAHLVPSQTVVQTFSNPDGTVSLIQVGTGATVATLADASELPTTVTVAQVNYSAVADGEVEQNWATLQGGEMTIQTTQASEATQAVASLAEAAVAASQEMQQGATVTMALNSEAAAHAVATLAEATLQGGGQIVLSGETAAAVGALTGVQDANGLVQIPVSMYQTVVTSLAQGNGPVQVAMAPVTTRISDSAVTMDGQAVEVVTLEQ
Chain of Bile acid receptor (Homo sapiens) (Q96RI1 whole entry, looked up, the tested form may be a part): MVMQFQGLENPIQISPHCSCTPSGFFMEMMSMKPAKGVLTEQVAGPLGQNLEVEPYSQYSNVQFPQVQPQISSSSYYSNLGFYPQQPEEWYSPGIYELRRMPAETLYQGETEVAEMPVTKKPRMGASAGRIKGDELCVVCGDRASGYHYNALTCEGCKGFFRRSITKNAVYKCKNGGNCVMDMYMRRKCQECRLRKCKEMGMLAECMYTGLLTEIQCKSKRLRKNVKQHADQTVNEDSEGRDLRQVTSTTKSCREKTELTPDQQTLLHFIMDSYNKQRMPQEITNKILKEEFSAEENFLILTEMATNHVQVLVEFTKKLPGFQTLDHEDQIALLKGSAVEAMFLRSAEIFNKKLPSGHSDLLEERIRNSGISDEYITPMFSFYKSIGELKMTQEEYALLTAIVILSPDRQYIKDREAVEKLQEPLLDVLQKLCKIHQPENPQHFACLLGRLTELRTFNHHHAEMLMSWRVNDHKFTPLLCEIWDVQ
Chain of Oxysterols receptor LXR-beta (Homo sapiens) (P55055 whole entry, looked up, the tested form may be a part): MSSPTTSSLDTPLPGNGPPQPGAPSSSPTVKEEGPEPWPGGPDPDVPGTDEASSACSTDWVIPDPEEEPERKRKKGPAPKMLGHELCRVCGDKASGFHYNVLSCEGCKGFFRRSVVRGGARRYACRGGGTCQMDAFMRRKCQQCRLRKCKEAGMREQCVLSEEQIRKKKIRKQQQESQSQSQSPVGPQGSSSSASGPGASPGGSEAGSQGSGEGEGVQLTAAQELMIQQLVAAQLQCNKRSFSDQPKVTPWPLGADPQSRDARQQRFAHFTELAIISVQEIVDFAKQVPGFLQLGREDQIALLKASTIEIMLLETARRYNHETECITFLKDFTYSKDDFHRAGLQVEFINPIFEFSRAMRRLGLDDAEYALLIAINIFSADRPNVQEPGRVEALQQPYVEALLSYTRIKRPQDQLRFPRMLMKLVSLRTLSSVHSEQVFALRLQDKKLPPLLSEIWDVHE
Chain of Estrogen-related receptor gamma (Homo sapiens) (P62508 whole entry, looked up, the tested form may be a part): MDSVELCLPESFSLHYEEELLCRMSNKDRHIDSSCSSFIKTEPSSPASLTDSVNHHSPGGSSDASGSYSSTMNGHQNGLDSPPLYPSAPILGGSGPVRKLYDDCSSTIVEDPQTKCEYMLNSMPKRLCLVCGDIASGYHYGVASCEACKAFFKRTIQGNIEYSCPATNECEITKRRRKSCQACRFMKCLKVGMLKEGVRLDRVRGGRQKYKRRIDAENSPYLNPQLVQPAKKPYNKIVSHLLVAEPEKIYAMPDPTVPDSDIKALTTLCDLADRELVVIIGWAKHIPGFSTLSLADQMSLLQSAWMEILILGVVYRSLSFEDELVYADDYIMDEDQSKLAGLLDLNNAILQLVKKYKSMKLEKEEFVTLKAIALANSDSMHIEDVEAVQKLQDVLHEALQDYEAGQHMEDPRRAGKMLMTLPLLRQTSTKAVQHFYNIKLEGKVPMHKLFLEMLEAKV

`O=C(OCC1CCC2OC2C1)C1CCC2OC2C1` (stereo not given): the result in [1], in [2], in experiment [3], in [4], in [5] and in experiment [6] was inactive. Also, the call in [7], in experiment [8], in [9] and in experiment [10] was inactive.
Turning to `O=C(c1ccccc1)C1CCC1`, the outcome in experiment [1], in [2], in experiment [3], in [4], in [5] and in experiment [11] was inactive. Further, the result in [12], in [7], in [13], in [9] and in experiment [10] was inactive.
`CCCCCCC1(C)CCC(=O)O1` (stereo not given): the compound was classed as inactive in [1], in experiment [2], in experiment [3], in experiment [4], in [14] and in experiment [5]. Also, the result in [12], in [7], in [13], in [9] and in experiment [10] was inactive.
For orientation: AC50 means the midpoint of the concentration-response curve, whichever way the signal moves. Take `C=CCOc1c(Br)cc(Br)cc1Br`: the compound was called inactive in [1], in [2], in experiment [4], in [5], in [15] and in experiment [16]. The compound was called inactive in experiment [17], in [6], in experiment [7], in [13], in experiment [9] and in [10]. Further, the AC50 is 23.7 µM (active) in [3], 15.7 µM (active) in experiment [14] and 43.4 µM (active) in experiment [8].
For `O=C1C(N(CO)C(=O)NCO)N(CO)C(=O)N1CO` (stereo not given), the outcome in [1], in experiment [2], in experiment [3], in [4], in [14] and in [18] was inactive. In addition, the compound was called inactive in experiment [11], in experiment [19], in experiment [12], in experiment [13], in [8] and in experiment [9]. In addition, the compound was classed as inactive in experiment [10].
For `Nc1ccc(N)c(Cl)c1`, the outcome in experiment [1], in [2], in experiment [4], in [5], in experiment [18] and in experiment [17] was inactive. Moreover, the compound was called inactive in experiment [12], in experiment [8] and in experiment [9]. The half-maximal activity concentration (AC50) in experiment [3] is 33.4 µM (active).
